Assay [1] is described as follows: Tanguay_ZF_120hpf_OTIC_legacy: (Legacy) Oregon State University Tanguay Lab 120 Hour Post-fertilization zebrafish Assay for Otic Vesicle Malformation (AID 2283639). The essentials: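 Otic vesicle malformation is read as a yes/no morphology call at 120 hpf. Exposure is static at 28C with 0.64% (vol/vol) DMSO; embryos that die are excluded from non-mortality endpoints.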

The nature of assay [2]: Tanguay_ZF_120hpf_PE_legacy: (Legacy) Oregon State University Tanguay Lab 120 Hour Post-fertilization zebrafish Assay for Pericardial Edema (AID 2283640). An outline of the steps:
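Read-out is the presence or absence of pericardial edema at 120 hpf under brightfield, with gain of signal fitted against DMSO controls. Larvae (5D wild-type) were statically exposed at 28C with 0.64% final DMSO.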

Assay [3] is described as follows: Tanguay_ZF_120hpf_BRAI_legacy: (Legacy) Oregon State University Tanguay Lab 120 Hour Post-fertilization zebrafish Assay for Brain Malformation (AID 2283641). The essentials:
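Brain malformation in Tropical 5D zebrafish was recorded as a binary endpoint after static compound exposure from early development to 120 hpf at 28C. Activity was analysed against DMSO as negative control.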

The nature of assay [4]: Tanguay_ZF_120hpf_PFIN_legacy: (Legacy) Oregon State University Tanguay Lab 120 Hour Post-fertilization zebrafish Assay for Pectoral Fin Malformation (AID 2283648).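 Note: each larva judged yes or no for fin defect by brightfield with dead larvae skipped.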 An outline of the steps:
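5D WT zebrafish; pronase dechorionation 4 hpf; 1 embryo/well at 6 hpf; static exposure to 120 hpf, 28C, sealed, foil-covered; final DMSO 0.64% v/v; 5 uM trimethyltin chloride positive control; fin defect scored yes/no.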

The nature of assay [5]: Tanguay_ZF_120hpf_CFIN_legacy: (Legacy) Oregon State University Tanguay Lab 120 Hour Post-fertilization zebrafish Assay for Caudal Fin Malformation (AID 2283649). The essentials:
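Embryos were collected from Tropical 5D wild-type adults and dechorionated at 4 hpf. At 6 hpf each was exposed, one per well, at 0.64% DMSO and 28C. At 120 hpf fin morphology was scored; dead embryos were excluded.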

The nature of assay [6]: Tanguay_ZF_120hpf_PIG_legacy: (Legacy) Oregon State University Tanguay Lab 120 Hour Post-fertilization zebrafish Assay for Pigmentation Malformation (AID 2283650). The essentials: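 Pronase dechorionation at 4 hpf; embryos plated at 6 hpf, one per well; static exposure, sealed and foil-covered, 28C, to 120 hpf; pigmentation read by brightfield, binary; DMSO 0.64% baseline, 5uM trimethyltin chloride positive control.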

Assay [7] can be described thus: Tanguay_ZF_120hpf_CIRC_legacy: (Legacy) Oregon State University Tanguay Lab 120 Hour Post-fertilization zebrafish Assay for Circulatory Malformation (AID 2283651). An outline of the steps: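 Using wild-type Tropical 5D zebrafish, we exposed dechorionated embryos from 6 to 120 hpf in embryo medium with 0.64% DMSO. Circulatory defects were scored as present or absent; 5uM trimethyltin chloride served as positive control.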

The nature of assay [8]: Tanguay_ZF_120hpf_SWIM_legacy: (Legacy) Oregon State University Tanguay Lab 120 Hour Post-fertilization zebrafish Assay for Swim Bladder Malformation (AID 2283654).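 Note: swim bladder malformation in each larva scored yes or no under brightfield.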 The essentials:
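Embryos lacking chorions were exposed individually and statically to test chemical from 6 to 120 hpf at 28C, with 0.64% DMSO as vehicle. At 120 hpf, swim bladder malformation was recorded as present or absent by brightfield microscopy.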

Assay [9] in a line: Tanguay_ZF_120hpf_NC_legacy: (Legacy) Oregon State University Tanguay Lab 120 Hour Post-fertilization zebrafish Assay for Notochord and Tail Malformation (AID 2283656). The essentials:
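Dechorionated 5D zebrafish, 1/well from 6 hpf; static exposure to 120 hpf, 28C, sealed, dark; final DMSO 0.64% v/v. NC scored binary (present/absent); dead embryos not scored. Fit vs DMSO baseline, gain direction.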

Assay [10] can be described thus: Tanguay_ZF_120hpf_TR_legacy: (Legacy) Oregon State University Tanguay Lab 120 Hour Post-fertilization zebrafish Assay for Touch Response (AID 2283667). An outline of the steps: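 5D WT embryos; static exposure to 120 hpf, 28C, sealed/dark; DMSO 0.64% v/v final. TR scored present/absent; dead embryos excluded. Pos ctrl 5uM trimethyltin chloride.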
The nature of assay [11]: Tanguay_ZF_120hpf_JAW_legacy: (Legacy) Oregon State University Tanguay Lab 120 Hour Post-fertilization zebrafish Assay for Jaw Malformation (AID 2283638). The essentials: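 Static waterborne exposure of dechorionated wild-type (Tropical 5D) zebrafish from 6 to 120 hpf at 28C, 0.64% DMSO vehicle; 5uM trimethyltin chloride served as positive control. Jaw morphology recorded as binary at 120 hpf.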

Assay [12] is described as follows: Tanguay_ZF_120hpf_SOMI_legacy: (Legacy) Oregon State University Tanguay Lab 120 Hour Post-fertilization zebrafish Assay for Somite Malformation (AID 2283647). The essentials:
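5D WT zebrafish; chorion removed 4 hpf; 1 embryo/well from 6 hpf; static exposure to 120 hpf, 28C, 0.64% DMSO final. Endpoint: somite malformation, binary, brightfield. Mortality excluded.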

Read-out in assay [13]: kallikrein-3 (KLK3), KLK3 (gene 354)
Put plainly: LTEA_HepaRG_KLK3: Life Technologies and Expression Analysis (LTEA) Assay for kallikrein-3 (KLK3) using HepaRG (AID 2283652; active = hit-call score of the fitted dose curve at least 0.9, where 1 is the maximum; inactive = score below 0.9). The conditions noted are these: mRNA level, 48 h; actives raise or lower the signal. The essentials: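 Differentiated human HepaRG cells in serum-free induction medium exposed 48 h in duplicate, eight-point half-log series from 100 uM in 0.5% DMSO. KLK3 mRNA by qRT-PCR, normalised to ACTB, GAPDH, POLR2A; bidirectional fit versus DMSO.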

Read-out in assay [14]: solute carrier (SLC22A6), SLC22A6 (gene 9356)
Put plainly: LTEA_HepaRG_SLC22A6: Life Technologies and Expression Analysis (LTEA) Assay for solute carrier (SLC22A6) using HepaRG (AID 2283653; active = hit-call score of the fitted dose curve at least 0.9, where 1 is the maximum; inactive = score below 0.9). The note with it: mRNA level, 48 h; actives raise or lower the signal. An outline of the steps: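 This endpoint tracks SLC22A6 mRNA induction or suppression in human HepaRG cultures after 48 h dosing, concentrations reaching 100 uM. Values derive from bidirectional fitting against DMSO controls.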

Assay [15] in a line: Tanguay_ZF_120hpf_TRUN_legacy: (Legacy) Oregon State University Tanguay Lab 120 Hour Post-fertilization zebrafish Assay for Truncated Body (AID 2283655). The essentials: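 5D wild-type larvae; pronase dechorionation; static exposure 6→120 hpf, 28C; DMSO 0.64% final; 5uM trimethyltin chloride positive control. Readout: presence/absence of truncated body, analyzed relative to DMSO.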

Read-out in assay [16]: solute carrier (SLC10A1), SLC10A1 (gene 6554)
The assay is described as follows: LTEA_HepaRG_SLC10A1: Life Technologies and Expression Analysis (LTEA) Assay for solute carrier (SLC10A1) using HepaRG (AID 2283657; active = hit-call score of the fitted dose curve at least 0.9, where 1 is the maximum; inactive = score below 0.9). The conditions noted are these: mRNA level, 48 h; actives raise or lower the signal. The essentials: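 Transcript levels were measured by qRT-PCR after human HepaRG cells received test chemical for 48 hours, up to 100 uM in half-log dilutions. Values come from bidirectional concentration-response fitting relative to 0.5% DMSO vehicle.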

Read-out in assay [17]: matrix metalloproteinase-1 (MMP1), MMP1 (gene 4312)
Put plainly: LTEA_HepaRG_MMP1: Life Technologies and Expression Analysis (LTEA) Assay for matrix metalloproteinase-1 (MMP1) using HepaRG (AID 2283658; active = hit-call score of the fitted dose curve at least 0.9, where 1 is the maximum; inactive = score below 0.9). The note with it: mRNA level, 48 h; actives raise or lower the signal. An outline of the steps: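 Bidirectional concentration-response fitting relative to 0.5% DMSO gives the endpoint, derived from MMP1 mRNA levels (qRT-PCR) in human HepaRG cells treated 48 h with chemicals up to 100 uM.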

Assay [18] deals with Thyroperoxidase (TPO), gene 54314. The assay is described as follows: CCTE_Simmons_AUR_rTPO: CCTE's Amplex UltraRed Assay for Thyroperoxidase (TPO) Inhibition, Simmons Lab (AID 2283662).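 For AC50: potency for loss of signal meaning inhibition of peroxidase activity.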 The essentials: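 Endpoint is decreased Amplex UltraRed fluorescence after a 30-min, 37C reaction of rat thyroid microsomes with 300 uM H2O2. Eight test concentrations (5 nM–87.5 uM final) in 0.5% DMSO, three biological replicates each.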

Assay [19] is described as follows: CCTE_Simmons_CellTiterGLO_HEK293T: Viability Assessment in CCTE's Assays for Thyroperoxidase (TPO) Inhibition, Simmons Lab (AID 2283665).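 For AC50: cells exposed to compound for 24 h before readout; actives reduce ATP signal below DMSO vehicle meaning cytotoxicity.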 An outline of the steps: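 Cytotoxicity counter-screen: human HEK293T cells in low-serum (1% FBS) medium receive test chemical, 5 nM to 87.5 uM final, for 24 h; ATP is quantified by luciferase luminescence.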
(In general: Cellular ATP, detected with luciferase, serves as a proxy for viable cell number.)

Read-out in assay [20]: Cytochrome P450 (CYP24A1_1), CYP24A1 (gene 1591)
Put plainly: LTEA_HepaRG_CYP24A1_1: Life Technologies and Expression Analysis (LTEA) Assay for Cytochrome P450 (CYP24A1_1) using HepaRG (AID 2283671; active = hit-call score of the fitted dose curve at least 0.9, where 1 is the maximum; inactive = score below 0.9). The note with it: mRNA level, 48 h; actives raise or lower the signal. The essentials:
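In this test, gene induction or suppression of CYP24A1 in human HepaRG liver cells is measured by qRT-PCR after 48 h chemical treatment (eight concentrations, maximum 100 uM). Values are fitted bidirectionally relative to DMSO.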

A word on the AC50: it is the concentration giving half of the maximal activity seen.

Inconclusive results are not listed. More than one record can exist for a structure, and the calls need not agree. Calls of active or inactive are those of the source. Rule for the calls, unless noted: active = hit-call score of the fitted dose curve at least 0.9, where 1 is the maximum; inconclusive = response in the unintended direction; inactive = score below 0.9.

With `O=C(O)c1ccccc1C(=O)OCc1ccccc1`, the result in [1], in assay [2], in assay [3], in [4], in assay [5] and in [6] was inactive. The call in assay [7], in assay [8], in assay [9] and in assay [10] was inactive.

`Cc1cc(F)ccc1-c1cc(N2CC[C@@H](O)[C@H]2CO)ncc1N(C)C(=O)C(C)(C)c1cc(C(F)(F)F)cc(C(F)(F)F)c1`: the compound was classed as inactive in [11], in assay [1], in assay [12], in assay [5], in assay [8] and in [9]. Moreover, the result in [10] was inactive.

As to `CC[C@H](NC(=O)c1cc(F)ccc1NS(=O)(=O)c1cccc2cccnc12)c1ccccc1`, the compound was called inactive in [11], in assay [1], in assay [2], in [3], in assay [4] and in [5]. Also, the result in assay [8], in assay [9] and in assay [10] was inactive.

As for `CCCOC(=O)c1cc(O)c(O)c(O)c1`, the compound was classed as inactive in assay [11], in assay [1], in [2], in [3], in [12] and in assay [4]. Further, the outcome in assay [6], in assay [7], in [13], in [14], in assay [8] and in assay [15] was inactive. The compound was classed as inactive in [9], in assay [16], in assay [17], in [10] and in [20]. In addition, the AC50 in [18] is 0.772 µM (active); in assay [19], 22.6 µM (active).

With `Oc1ccccc1`, the compound was classed as inactive in assay [11], in [1], in assay [2], in assay [3], in assay [12] and in [4]. Further, the call in assay [8], in assay [15], in assay [9], in [18], in assay [19] and in [10] was inactive. For the same compound, the AC50 in assay [18] is 23.6 µM (active).

Regarding `Cc1ccc(C(C)C)cc1`, the call in assay [11], in assay [1], in [3], in [12], in [4] and in [5] was inactive. The result in assay [8], in [9] and in [10] was inactive.

`CCCCOC(=O)CC(CC(=O)OCCCC)(OC(C)=O)C(=O)OCCCC`: the compound was called inactive in assay [11], in assay [1], in assay [2], in assay [3], in assay [4] and in assay [8]. The outcome in assay [15] and in assay [10] was inactive.

For the compound `O=C=NCCCCCCN=C=O`, the result in [11], in assay [1], in [2], in [3], in [5] and in assay [15] was inactive.

Take `CC/C(=C(/CC)c1ccc(O)cc1)c1ccc(O)cc1`: the outcome in assay [11], in assay [1], in assay [2], in assay [3], in assay [4] and in assay [5] was inactive. Moreover, the result in assay [8] was inactive. Further, the AC50 is 5.22 µM (active) in assay [18] and 8.59 µM (active) in assay [19].

As for `OCCO`, the call in assay [11], in assay [2], in assay [3], in assay [4], in assay [5] and in [8] was inactive. In addition, the result in assay [15], in assay [9] and in assay [10] was inactive.

(Values after PubChem BioAssay (EPA / NIEHS).)
